Source: PubChem BioAssay (NCI)
Compounds without any hit were thinned out: in the full panel of roughly 83,000, 20% have a hit.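 The endpoint reported here, percent growth, reads 100 for growth as untreated, 0 for no net growth and -100 for all cells dead.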

Tests used:
Assay in all cases: NCI-60 one-dose screen, 48 h (100 = growth as untreated, 0 = no growth, -100 = all killed)
Conditions in all cases: 10 µM unless noted; active means growth percent below 10; inactive means the rest
DU-145 prostate = test system: DU-145 prostate
K-562 leukemia = test system: K-562 leukemia
MALME-3M melanoma = test system: MALME-3M melanoma
MDA-MB-231 breast = test system: MDA-MB-231 breast
RXF 393 renal = test system: RXF 393 renal
SF-268 CNS = test system: SF-268 CNS
SF-295 CNS = test system: SF-295 CNS
SF-539 CNS = test system: SF-539 CNS
UACC-257 melanoma = test system: UACC-257 melanoma
M14 melanoma = test system: M14 melanoma
HCT-15 colon = test system: HCT-15 colon
HT29 colon = test system: HT29 colon
SNB-75 CNS = test system: SNB-75 CNS
SNB-19 CNS = test system: SNB-19 CNS
U251 CNS = test system: U251 CNS
PC-3 prostate = test system: PC-3 prostate
SK-MEL-5 melanoma = test system: SK-MEL-5 melanoma
UACC-62 melanoma = test system: UACC-62 melanoma
LOX IMVI melanoma = test system: LOX IMVI melanoma
SK-MEL-28 melanoma = test system: SK-MEL-28 melanoma

Measured: growth

C(CCCSC1=NCCN1)CCSC1=NCCN1
inactive: DU-145 prostate 109% | K-562 leukemia 116% | MALME-3M melanoma 104% | MDA-MB-231 breast 103% | RXF 393 renal 104% | SF-268 CNS 106% | SF-295 CNS 108% | SF-539 CNS 101% | UACC-257 melanoma 98.5% | M14 melanoma 99.3% | HCT-15 colon 102% | HT29 colon 95% | SNB-75 CNS 91.4% | SNB-19 CNS 114% | U251 CNS 98.2% | PC-3 prostate 64.7% | SK-MEL-5 melanoma 107% | UACC-62 melanoma 107% | LOX IMVI melanoma 99.1% | SK-MEL-28 melanoma 113%

O=C1/C(=C/c2ccc(-c3ccc(Cl)cc3)o2)SC(=S)N1CCc1ccc(O)cc1
inactive: DU-145 prostate 29.1% | K-562 leukemia 26.1% | MALME-3M melanoma 76.7% | MDA-MB-231 breast 75.6% | RXF 393 renal 70% | SF-268 CNS 31.2% | SF-295 CNS 104% | SF-539 CNS 70.9% | UACC-257 melanoma 42% | M14 melanoma 38.2% | HCT-15 colon 67.5% | HT29 colon 25.2% | SNB-75 CNS 25.8% | SNB-19 CNS 87.2% | U251 CNS 22.2% | PC-3 prostate 53.2% | SK-MEL-5 melanoma 94.5% | UACC-62 melanoma 50.5% | LOX IMVI melanoma 75.1% | SK-MEL-28 melanoma 93.6%

O=C(NS(=O)(=O)c1ccccc1)n1cc(-c2ccncc2)c(-c2cc(O)cc(Cl)c2)n1
inactive: DU-145 prostate 112% | K-562 leukemia 78% | MALME-3M melanoma 15.3% | MDA-MB-231 breast 90.4% | RXF 393 renal 112% | SF-268 CNS 108% | SF-295 CNS 110% | SF-539 CNS 86.5% | UACC-257 melanoma 70.8% | M14 melanoma 32.1% | HCT-15 colon 95.9% | HT29 colon 98.4% | SNB-75 CNS 82.6% | SNB-19 CNS 115% | U251 CNS 104% | PC-3 prostate 95% | SK-MEL-5 melanoma 98.9% | UACC-62 melanoma 39.3% | LOX IMVI melanoma 92.8% | SK-MEL-28 melanoma 67.6%

CN(CCNc1ccc(C(=N)N)cc1)c1ccc(C(=N)N)cc1
inactive: DU-145 prostate 66.6% | K-562 leukemia 74.4% | MALME-3M melanoma 84.7% | MDA-MB-231 breast 91.8% | RXF 393 renal 109% | SF-268 CNS 99.4% | SF-295 CNS 54.3% | SF-539 CNS 101% | UACC-257 melanoma 55.1% | M14 melanoma 96.1% | HCT-15 colon 84.5% | HT29 colon 101% | SNB-75 CNS 96.8% | SNB-19 CNS 104% | U251 CNS 81.2% | PC-3 prostate 82.2% | SK-MEL-5 melanoma 67% | UACC-62 melanoma 72.6% | LOX IMVI melanoma 82.4% | SK-MEL-28 melanoma 94.8%
